From PubChem
Hits are enriched below; roughly 4.3% of the tested compounds scored in any of these assays.
SMARCA2 activ: SMARCA2 function activation, primary screen; activation, % at 9.1 µM; MG213 cells, MMTV-luciferase reporter, dexamethasone, overnight; hit rate 1% among 370,000; in the data active = activation above about 7.8%;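 also: 0% = vehicle wells and 100% = reference activator wells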
HSF-1 act: increases HSF-1 driven luciferase reporter signal; NIH3T3-HGL HSF-1 luciferase reporter, MG132, 8 h; 100% = twice DMSO control signal; activation, % at 9 µM; hit rate 1.7% among 300,000;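 active = mean replicate activation of at least 50% with a set share of replicates each reaching 50%; inconclusive = only one of those two conditions met; inactive = mean below 50% and too few replicates reaching it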;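 also: 0% = median of the neutral control wells and 100% = twice that signal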
HSF1 inh: HSF1 inhibition; NIH3T3-HGL HSE-luciferase, MG132-induced, luminescence 8 h; stronger effect = lower value; activity change, negative = inhibition, % at 7.5 µM (by protocol); hit rate 0.77% among 300,000; AID 2098;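 active = more than half of replicate wells show activity change below -50%, luminescence cut by over half; inconclusive = some wells, but at most half, below -50%; inactive = no replicate well below -50%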;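 also: luciferase reports HSF-1 transcriptional activity via heat shock element; 0% = median of DMSO wells and -100% = zero luminescence signal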
esBAF inh: inhibitors of esBAF chromatin remodeling in mouse ES cells | Bmi1-luciferase knock-in reporter, 24 h; 100% = twice the neutral-well signal | reporter increase, % at 12.5 µM | hit rate 2% among 350,000; in the data active = activation above about 40%; inconclusive = no clear call, values can overlap the other calls;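 also: 0% = median of the plate's neutral control wells and 100% = double that signal; a rise in the Bmi1 reporter signal indicates esBAF inhibition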
Wnt act: Wnt/beta-catenin pathway activation; Wnt/beta-catenin reporter cell assay, activator, plate reader; activation, % at 9.35 µM; hit rate 1.2% among 300,000; in the data active = activation above about 30%, passing the limit was not always enough; inconclusive = no clear call, values can overlap the other calls;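 also: 0% = neutral control wells and 100% = positive control wells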
MITF act: activators of MITF-driven TRPM1 promoter activity in SK-MEL-5 cells; SK-MEL-5 TRPM1-promoter luciferase, 24 h; % of positive control, neutral wells = 0; activation, % at 12.5 µM; hit rate 0.75% among 300,000; AID 588334;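 active = mean activation of at least 80% with every replicate also reaching 80%; inconclusive = mean reaches 80% but some replicate falls short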;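 also: 0% = neutral control wells and 100% = parthenolide positive control wells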
Active calls of the source: *; ? = inconclusive; / = no result shown.

SMILES | SMARCA2 activ | HSF-1 act | HSF1 inh | esBAF inh | Wnt act | MITF act
O=C(NC(=O)c1cccc(F)c1)Nc1nc(-c2ccc(F)cc2)cc(C(F)(F)F)n1 | -1 | / | / | / | -1 | 11
Cn1cc([N+](=O)[O-])c(C(=O)N/N=C/c2ccncc2)n1 | -2 | -12 | -1 | -3 | 2 | -7
N#C/C(=C\c1ccc2c(c1)OCO2)C(=O)NCc1ccco1 | 0 | -9 | -6 | / | 2 | 4
O=C(Nc1ccccc1)c1ccc(F)cc1F | 4 | -28 | -7 | 37 | 10 | 63
Fc1ccccc1-c1nc(-c2ccc(-c3nn[nH]n3)cc2)no1 | 6 | / | / | 34 | 39* | 47
O=C(N[C@H]1CC[C@H](CCNS(=O)(=O)c2cccc(Cl)c2)O[C@H]1CO)c1ccncc1 | / | / | / | -1 | / | /
C[C@H](CO)N1C[C@H](C)[C@@H](CN(C)CC2CCCCC2)Oc2ccc(NS(=O)(=O)c3ccc(F)cc3)cc2CC1=O | / | / | / | 2 | / | /
CCc1cccc(C)c1NC(=O)C1CCCO1 (stereo not given) | 0 | 19 | -4 | -10 | 2 | 11
COc1ccccc1NC(=O)c1nc(S(=O)(=O)Cc2ccccc2)ncc1Cl | 4 | -88 | -87* | -79 | -11 | -90
Cc1cccc(Sc2ccc([N+](=O)[O-])cn2)c1 | -1 | -7 | -5 | / | -3 | 10
CC(C)(C)NC(=O)CSc1nc(-c2ccc(F)cc2)cs1 | -2 | 42 | 27 | / | 38* | 71
Oc1ccc(/C=C/c2ccc3ccccc3n2)cc1 | -4 | -34 | -20 | -39 | -3 | -70
COc1ccc(/C(N)=N/OC(=O)c2ccc3c(c2)OCO3)cc1 | 6 | 23 | 35 | / | / | 35
O=C(CCNC(=O)c1ccco1)Nc1nc(-c2ccccc2)cs1 | 6 | / | / | 53* | 19 | /
Cc1cc(OCc2cc(C(=O)N3CCCCCC3)no2)cc(C)c1Cl | 3 | 13 | 2 | 48* | 35* | ?
O=C(CC(O)(c1ccccc1)c1ccccc1)Nc1ccccn1 | 2 | / | / | / | 9 | 0
COc1c(C(=O)Nc2nnc(C3CC3)s2)csc1Cl | 5 | -22 | -7 | 48* | 24 | 36
O=[N+]([O-])c1cccc(-c2cnc3ccccc3n2)c1 | 4 | 0 | 1 | 52* | 0 | 41
Cc1ccc(N/N=C/C=C/c2ccco2)cc1 | 8 | 14 | 5 | / | 27 | 99*
COc1ccc(CN2C(=O)C(Cc3ccccc3)Nc3ncnc(N4CCc5ccccc5C4)c32)cc1 (stereo not given) | / | 71* | 48 | / | / | /
COc1ccc(NC(=S)NC(=O)c2ccc(Br)o2)cc1 | 3 | 26 | 19 | 46* | 24 | 90*
CN1c2ccc(-c3ccccc3)cc2[C@H]2[C@H](CCN2C(=O)CC2CC2)[C@H]1CO | / | / | / | -2 | / | /
CS(=O)(=O)Nc1cccc(C2=NN(C(=O)CCCC(=O)O)C(c3cccs3)C2)c1 (stereo not given) | 2 | 63* | 18 | -2 | 0 | 1
CC(NC(=O)/C=C/c1ccco1)c1nc2ccccc2n1Cc1ccccc1F (stereo not given) | -3 | 65* | 33 | / | / | 5
COc1ccc(C(=O)Nc2ccc3c(c2)nc2n3CCSC2)cc1 | 4 | 23 | 8 | 33 | 49* | /
SMILES | SMARCA2 activ | HSF-1 act | HSF1 inh | esBAF inh | Wnt act | MITF act
Nc1nc(SCC(=O)N2CCc3ccccc3C2)[nH]c(=O)c1-c1ccccc1 | 1 | 12 | -13 | 56* | 11 | 4
CC=Cc1ccc2n(c1=O)C[C@H]1[C@H](CO)[C@@H](C(=O)NCC)[C@@H]2N1Cc1ccccc1 (mixture of isomers) | / | / | / | 2 | / | /
O=C(C[C@@H]1C[C@@H]2c3cc(NC(=O)CC4CC4)ccc3O[C@@H]2[C@H](CO)O1)NCc1cc(F)ccc1F | / | / | / | 3 | / | /
O=C(Cc1ccc(Cl)cc1)c1ccc(O)cc1 | 5 | 52* | 22 | / | 1 | 73
O=C(Nc1ccc(F)cc1)N[C@@H]1CC[C@@H](CC(=O)N2CCCCC2)O[C@H]1CO | / | / | / | 1 | / | /
Cc1cc(C)cc(NC(=O)c2cc(C)n(Cc3cccs3)c2C)c1 | 5 | 14 | 6 | 38 | 2 | 103*
O=C1c2ccccc2NC(c2cccc(Cl)c2)N1N=C1CCCCCC1 (stereo not given) | 2 | 26 | 6 | 55* | ? | 92*
CCCCNC(=O)C1(C)CCCCN1C(=O)c1c(C)noc1C (stereo not given) | -1 | / | / | 4 | 33* | /
CCCCOC(=O)Nc1ccc(C(=O)OC)cc1 | 2 | 19 | 8 | 79* | 53* | 64
CN(CCc1ccccc1)C(=O)c1cc(COc2cccc(C(F)(F)F)c2)on1 | -3 | 186* | 107 | 18 | 2 | 30
